Where “and” joins values, the source holds several entries; their conditions need not be identical. Equal entries are not always repeated. Inconclusive results are not listed. The source holds several records for some structures; these can differ, active in one and inactive in another. Calls of active or inactive are those of the source. The calls were made as follows, unless noted: active = hit-call score of the fitted dose curve at least 0.9, where 1 is the maximum; inactive = score below 0.9.
Key:
[1] = system: DIO2 (gene 1734); test: CCTE_GLTED_hDIO2: CCTE's human Deiodinase 2 (DIO2) Inhibition Assay, Great Lakes Toxicology and Ecology Division (GLTED) Lab (AID 2284050; active = hit-call score of the fitted dose curve at least 0.9, where 1 is the maximum)
How it was run: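 Cell-free human DIO2 incubated 3 h with chemical; liberated iodide quantified by Sandell-Kolthoff absorbance. Triplicate plates; loss of signal fitted vs DMSO.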

[2] = system: DIO3 (gene 1735); test: CCTE_GLTED_hDIO3: CCTE's human Deiodinase 3 (DIO3) Inhibition Assay, Great Lakes Toxicology and Ecology Division (GLTED) Lab (AID 2284055; active = hit-call score of the fitted dose curve at least 0.9, where 1 is the maximum;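 as to AC50: potency is for inhibition seen as loss of released iodide signal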)
How it was run: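 Human DIO3 from an adenovirus expression system is incubated 3 h with test chemical. Released iodide is quantified by Sandell-Kolthoff absorbance, in triplicate plates. Loss of signal is fitted relative to DMSO.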

[3] = CCTE_Shafer_MEA_dev_network_spike_number: CCTE's Neural Network Formation Assay for Number of Network Spikes, Shafer Lab (AID 2284048);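 also: synchronized bursts across electrodes counted on days 5 7 9 12 and integrated as AUC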;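 as to AC50: fit as a loss of signal meaning fewer network spikes than DMSO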
How it was run: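 Primary rat cortical neurons on PEI/laminin 48-well MEA plates, dosed from plating day 0 for 12 days, renewed at DIV 5 and 9. Network spike counts recorded DIV 5, 7, 9, 12, collapsed as trapezoidal AUC; DMSO baseline.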

[4] = CCTE_Shafer_MEA_dev_network_spike_peak: CCTE's Neural Network Formation Assay for Mean Number of Electrodes in Network Spike, Shafer Lab (AID 2284049);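 as to AC50: fitted for loss of signal meaning fewer electrodes in network spikes than DMSO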
How it was run: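 Network-spike peak electrode count from recordings on days 5, 7, 9 and 12 was combined as trapezoidal area under the curve. Rat cortical cultures were treated continuously from plating, with compound renewed at each feed (DIV 5, 9); fits versus DMSO.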

[5] = CCTE_Shafer_MEA_dev_spike_duration_mean: CCTE's Neural Network Formation Assay for Mean Spike Duration, Shafer Lab (AID 2284051);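 also: mean network spike duration pooled as area under curve over DIV 5 to 12 recordings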;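 as to AC50: potency for a decrease in mean network spike duration versus DMSO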
How it was run: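 Rat cortical primary cultures, 48-well MEA (16 electrodes/well); compound from plating, renewed DIV 5, 9. Network spike duration (AxIS adaptive detector) recorded DIV 5/7/9/12, combined as trapezoidal AUC; loss direction vs DMSO.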

[6] = CCTE_Shafer_MEA_dev_network_spike_duration_std: CCTE's Neural Network Formation Assay for Standard Deviation of Network Spike Duration, Shafer Lab (AID 2284052);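 also: area under curve of spike duration SD across recording days 5 to 12; hits are decreases in network spike duration SD versus DMSO vehicle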
How it was run: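 Rat cortical cultures, 1.5 x 10^5 cells/well, exposed continuously from plating to DIV 12 with media/compound renewal at DIV 5, 9. Spontaneous activity recorded DIV 5/7/9/12, AxIS adaptive spike detector; AUC across days; negative direction vs DMSO.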

[7] = CCTE_Shafer_MEA_dev_per_network_spike_spike_percent: CCTE's Neural Network Formation Assay for Percent of Spikes in a Network Spike, Shafer Lab (AID 2284054)
How it was run: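 Rat primary cortical neurons were grown on 48-well MEA plates (16 electrodes/well), exposed from plating day 0 through day 12, with treatment renewed on DIV 5 and 9. Percent of spikes within 0.05 s network-spike peaks was measured, summarised as AUC across days 5, 7, 9, 12.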

[8] = CCTE_Shafer_MEA_dev_LDH: CCTE's Lactate Dehydrogenase Assay for Cytotoxicity in the Neural Network Formation Assay, Shafer Lab (AID 2284068; active = hit-call score of the fitted dose curve at least 0.9, where 1 is the maximum;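 also: exposure for twelve days from plating with re-dosing on DIV 5 and 9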)
How it was run: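 Rat cortical primary neurons, MEA culture; dosing day 0–12, full medium plus compound exchange DIV 5, 9. Read-out: LDH enzyme activity, spectrophotometric. DMSO = negative control/baseline; signal loss → cytotoxicity.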

[9] = CCTE_Shafer_MEA_acute_AB: CCTE's Alamar Blue Assay for Cytotoxicity in the Neural Acute Assay, Shafer Lab (AID 2284069; active = hit-call score of the fitted dose curve at least 0.9, where 1 is the maximum;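 also: active compounds lower the viability signal compared with DMSO wells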)
How it was run: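 Read-out: resazurin fluorescence (ex 544, em 590 nm) after CTB reagent at 1:6 dilution in fresh media. Cells: primary rat cortical neuron networks, DIV 13 or 15, chemically exposed on MEA plates; DMSO as negative control/baseline.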

[10] = UKN5_HCS_SBAD2_cell_viability: Viability Assessment in the University of Konstanz (UKN) Leist Lab Neurite Outgrowth Assay in human iPSC-derived immature Dorsal Root Ganglia Neurons (UKN5) (AID 2284056)
How it was run: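 iPSC-derived immature peripheral neurons (SBAD2) seeded on Matrigel with CHIR99021, SU5402 and DAPT, dosed 1 h later for 24 h. Viability from Hoechst H-33342 and calcein-AM live staining, high-content imaging; bidirectional fit versus DMSO.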

Measured: AC50

Oc1ccc2ccc3cccc4ccc1c2c34
active: [1] 100 µM | [2] 61.4 µM

[O-][Cl+]O
inactive: [3] | [4] | [5] | [6] | [7] | [8]

CC(C)(O)c1cnn2c(-c3ccc(F)c(-c4c(F)cccc4C#N)c3)cnc2n1
active: [4] 1.98 µM | [5] 1.98 µM | [7] 10 µM
inactive: [3] | [6] | [9]

N#CC(Br)Br
inactive: [9]

CCCCCCCCn1sccc1=O
active: [1] 8.47 µM | [2] 17.5 µM
inactive: [9]

CCN(CC)N=O
inactive: [9]

ClC1=C(Cl)[C@]2(Cl)[C@H]3[C@H]([C@@H]4C=C[C@H]3C4)[C@@]1(Cl)C2(Cl)Cl
active: [3] 7.56 µM | [4] 5.55 µM | [5] 5.79 µM | [7] 7.67 µM | [8] 6.69 µM
inactive: [6]

O=P(OCCCl)(OCCCl)OCCCl
inactive: [3] | [4] | [5] | [6] | [7] | [9]

ClCCOCCCl
inactive: [1] | [2] | [9]

O=C(N[C@H](c1ccccc1)[C@@H]1CN2CCC1CC2)c1c(Cl)ccc(C(F)(F)F)c1Cl
inactive: [9]

c1ccc(NNc2ccccc2)cc1
inactive: [9]

CN(C)[C@@H]1C(=O)C(C(N)=O)=C(O)[C@@]2(O)C(=O)C3=C(O)c4c(O)cccc4[C@@](C)(O)[C@H]3C[C@@H]12
active: [2] 79.8 µM
not listed: [9] | [10]
inactive: all other assays above

CCC(C)c1ccc(O)cc1 (stereo unspecified)
inactive: [9]

C[N+](C)(C)CC1CO1 (stereo unspecified)
inactive: [9]

Cc1cc(N=Nc2ccccc2C)ccc1N
inactive: [9]

O=[N+]([O-])c1ccc(Oc2ccc(Cl)cc2Cl)cc1
inactive: [9]

Nc1cc(Cl)cc(C(=O)O)c1Cl
inactive: [3] | [4] | [5] | [6] | [7] | [8]

O=[N+]([O-])C(Br)(CO)CO
active: [9] 26.9 µM

CCCCOC(=O)c1ccccc1C(=O)OCc1ccccc1
inactive: [3] | [6] | [7] | [9]
active: [4] 15.2 µM | [5] 13.6 µM

C[C@]12C=CC3=C4CCC(=O)C=C4CC[C@H]3[C@@H]1CC[C@@H]2O
active: [1] 100 µM | [2] 23.5 µM

C1=Cc2cccc3cccc1c23
inactive: [3] | [4] | [5] | [6] | [7] | [8]

Cc1ccc(N)c(N)c1
inactive: [9]

O=Cc1ccco1
inactive: [9]

CNC(=O)Oc1cccc2c1OC(C)(C)C2
active: [4] 10 µM and 49.6 µM | [5] 10 µM and 49.6 µM | [8] 49.6 µM
inactive: [3] | [6] | [7] | [8]

CCNS(=O)(=O)C(F)(F)C(F)(F)C(F)(F)C(F)(F)C(F)(F)C(F)(F)C(F)(F)C(F)(F)F
inactive: [3] | [6] | [2]
active: [3] 2.98 µM | [4] 5.46 µM and 1.92 µM | [1] 100 µM | [5] 15 µM and 4.81 µM | [7] 6.71 µM and 4.93 µM | [8] 8.58 µM and 4.41 µM

CCN(CC)CCO
inactive: [9]

CCCCCOC(=O)c1ccccc1C(=O)OCCCCC
inactive: [9]

CC(C)(C)C(O)(CCc1ccc(Cl)cc1)Cn1cncn1 (stereo unspecified)
inactive: [6] | [7] | [8] | [9]
active: [3] 0.801 µM | [4] 15 µM | [5] 15 µM

CC(C)(OOC(C)(C)c1ccccc1)c1ccccc1
inactive: [9]

CCC[CH2][Sn]([Cl])([CH2]CCC)[CH2]CCC
active: [3] 0.0565 µM | [4] 0.0754 µM | [5] 0.0303 µM | [6] 13.8 nM | [7] 0.0777 µM | [10] 0.306 µM | [8] 0.0843 µM | [9] 1.92 µM and 3.06 µM

c1ccc(N=Nc2ccccc2)cc1
inactive: [9]

OCCOCCO
inactive: [3] | [4] | [5] | [6] | [7]

Clc1ccc(C(c2ccc(Cl)cc2)C(Cl)Cl)cc1
inactive: [9]
active: [3] 1.98 µM | [4] 4.03 µM | [5] 3.39 µM | [6] 3210 nM | [7] 3.97 µM | [8] 5.96 µM

ClC1=C(Cl)C2(Cl)C3C(Cl)C=CC3C1(Cl)C2(Cl)Cl (stereo unspecified)
active: [4] 4.19 µM | [5] 4.2 µM | [6] 744 nM | [7] 1.4 µM | [8] 2.98 µM
inactive: [3] | [9]

CC(C)COC(=O)c1ccccc1C(=O)OCC(C)C
inactive: [3] | [6] | [9]
active: [4] 15.9 µM | [5] 13.7 µM | [7] 23.1 µM | [8] 23.6 µM

COP(=S)(OC)SCN1C(=O)c2ccccc2C1=O
active: [4] 37.6 µM and 51.5 µM | [5] 36.7 µM and 23.6 µM | [7] 20.2 µM | [8] 28.9 µM
inactive: [3] | [6] | [7] | [8]

COC(=O)Nc1nc2ccccc2[nH]1
active: [4] 12.5 µM | [5] 12.5 µM | [7] 5.94 µM | [8] 12.5 µM
inactive: [3] | [6] | [9]

Clc1ccc(C(c2ccc(Cl)cc2)C(Cl)(Cl)Cl)cc1
active: [3] 2.58 µM and 2.86 µM | [4] 3.55 µM and 6.68 µM | [5] 2.62 µM and 8.54 µM | [6] 1.98 µM and 8.91 µM | [7] 3.02 µM and 4.15 µM | [8] 4.07 µM and 6.5 µM
inactive: [9]

[Cl-].[Cl-].[Hg+2]
active: [3] 0.444 µM | [4] 0.641 µM | [5] 0.64 µM | [6] 382 nM | [7] 0.423 µM | [8] 0.929 µM | [9] 32.6 µM
